Measured values reported in the supplement of paper PMC9433436.
± gives the standard deviation of the averaged measurements. Whole data set: some 4,100 sequences, median “relative kcat/Km (krel) vs genomic leader AAAGAU” near 1.7, cut for the highest 2% near 6.5. This is one part of a sample in which the highest values are shown more often than they occur.

Molecular target: T1, E. coli RNase P holoenzyme (M1 P RNA + rnpA protein) (UniProt P0A7Y8)
T1 sequence: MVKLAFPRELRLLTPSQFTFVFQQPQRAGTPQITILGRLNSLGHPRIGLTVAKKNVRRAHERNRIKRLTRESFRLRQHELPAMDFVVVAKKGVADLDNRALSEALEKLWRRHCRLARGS
Experiment: relative kcat/Km (krel) vs genomic leader AAAGAU (relative (reference leader = 1)); higher = faster RNase P cleavage
Procedure: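 HTS-Kin: a pool of ptRNA-Met (21C construct) with all 4096 combinations of 5' leader nucleotides N(-6) to N(-1) was processed in vitro by E. coli RNase P (P RNA + rnpA/C5 protein) under multiple-turnover conditions at 37 C, pH 8, 17.5 mM MgCl2. Residual substrate was Illumina-sequenced at several fractions reacted, and relative kcat/Km (krel) was computed by internal competition kinetics, calibrated to the genomic leader (AAAGAU = 1). The listed hexamer is the varied N(-6)..N(-1) leader (DNA letters), and it sits between a fixed 5' stem-loop flank (GCAUGCACGAAAGUGCGUGCUAUGAA) and the mature tRNA-Met starting GGCUACGUAGCUCAGUUGG. Two technical replicates are averaged.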

[1] = fraction of substrate reacted: ~9-10% (9.79% repeat 1, 9.1% repeat 2)
[2] = fraction of substrate reacted: ~13-16% (15.68% repeat 1, 13.17% repeat 2)
[3] = fraction of substrate reacted: ~26-29% (28.66% repeat 1, 26.4% repeat 2)

Sequence	relative kcat/Km [1]	relative kcat/Km [2]	relative kcat/Km [3]
TACACA	3.05 ± 1.1	3.7 ± 0.067	5.53 ± 2.6
CGCATT	2.39 ± 0.24	2.95 ± 0.92	4.66 ± 2
ATACGT	0.722 ± 0.057	1.92 ± 1.6	
CAAATA	2.33 ± 2.3	1.68 ± 0.092	1.78 ± 0.47
TCAAAA	2.12 ± 1.1	1.64 ± 0.34	2.89 ± 1.2
CTAATT	2.55 ± 1	1.92 ± 0.32	2.36 ± 0.52
CTGCGG		0.228 ± 0.042	0.674 ± 0.39
TAACCG			0.9 ± 0.51
CTGCCA	1.58 ± 1	0.692 ± 0.67	1.19 ± 0.3
CCATAG		0.327 ± 0.075	1.95 ± 0.2
ATCGAG	2.14 ± 2.1	1.29 ± 0.12	3.85 ± 0.66
GTCAAA	4.62 ± 1.6	5.99 ± 1.9	8.75 ± 3.3
ATCGCA	3.36 ± 1	4.58 ± 0.2	6.35 ± 2.8
TTCTAG	4.08 ± 2.6	4.58 ± 0.56	7.01 ± 3.1
ACCGAG	2.58 ± 2.5	0.833 ± 0.22	2.44 ± 0.21
TAACAG		1.33 ± 0.61	2.19 ± 0.52
TCCCAA	4.73 ± 3.1	4.63 ± 0.2	6.94 ± 2.3
CTCAGC	4.51 ± 1.9	5.37 ± 1.6	7.11 ± 2.5
TTAACT	1.58 ± 0.78	1.54 ± 0.2	2.03 ± 0.47
CGTCCT	2.14 ± 0.34	2.06 ± 0.17	3 ± 1.2
AACAAC	2.99 ± 0.85	3.22 ± 0.17	4.45 ± 1.8
GTAGCC	1.99 ± 0.12	1.48 ± 0.66	2.13 ± 0.51
ATCGAC	3.59 ± 0.99	4.75 ± 0.93	6.92 ± 2
AACGCA	2.99 ± 1.6	3.18 ± 0.58	4.32 ± 1.4

Sequence	relative kcat/Km [1]	relative kcat/Km [2]	relative kcat/Km [3]
GTCCCT	2.62 ± 0.56	3.61 ± 0.74	5.58 ± 2.5
AACTAC	3.89 ± 1.7	4.66 ± 0.63	6.38 ± 2.5
CACTCC	3.12 ± 2.1	3.9 ± 0.2	5.21 ± 1.3
ATTCCT	1.97 ± 0.65	2.19 ± 0.27	2.93 ± 1.1
ATCCAC	4.03 ± 1.7	4.47 ± 0.19	6.76 ± 2.2
ATGGCA		1.34 ± 1.2	1.01 ± 0.3
ATCTAC	4.97 ± 1.4	6.58 ± 2	9.08 ± 4.5
CTCACC	2.93 ± 0.11	4.4 ± 1.5	6.21 ± 2.6
TTCGTG		0.287 ± 0.27	2.01 ± 0.17
TAAGCC	2.57 ± 0.66	2.16 ± 0.87	1.67 ± 0.62
GACGAT	1.52 ± 0.65	2.06 ± 1.5	2.68 ± 1.1
CTATAA	3.33 ± 1.3	3.72 ± 0.51	4.92 ± 1.3
TATTCC	2.05 ± 0.31	2.87 ± 0.33	3.57 ± 1.4
TGTTAA	4.01 ± 0.87	5.39 ± 1.7	7.94 ± 3.5
GGATCA	0.973 ± 0.2	1.04 ± 0.42	1.53 ± 0.71
AACACT	1.88 ± 1.1	2.41 ± 0.39	3.76 ± 0.87
CTCCAG	2.81 ± 1.9	2.34 ± 0.026	4.6 ± 1.3
TGACAA	3.11 ± 2.1	3.72 ± 0.47	4.23 ± 1.4
CCTCAC	2.54 ± 0.75	3.07 ± 0.55	4.22 ± 1.2
CCTAAA	2.53 ± 1.5	2.31 ± 0.051	3.14 ± 0.82
GTCTCA	3.83 ± 1.2	5.79 ± 0.43	7.71 ± 2.8
GGATAA	1.77 ± 0.4	2.37 ± 0.4	2.82 ± 1.2
ATAACA	0.435 ± 0.37	0.897 ± 0.17	1.43 ± 0.58
TTCTGC	4.12 ± 0.25	5.95 ± 2.2	8.28 ± 3.5
